A selection: hits, their analogues and other compounds. The true share with any hit is near 2.9%.
LMP1 NFkB inh – Epstein-Barr LMP1 NF-kappaB reporter inhibition | inhibition, % at 12.5 µM | LMP1-induced NF-kappaB luciferase reporter cells, luminescence | 350,000 compounds, 0.69% hits; in the data active = inhibition above about 41%; inconclusive = no clear call, values can overlap the other calls;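 note: 0% = neutral control wells and 100% = reference inhibitor control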
Shn3 3UTR inh – Schnurri-3 reporter inhibition in Clone20 osteoblasts; inhibition, % at 12.5 µM; Clone20 osteoblast Shn3 3'UTR firefly luciferase, 24 h; 360,000 compounds, 0.52% hits; AID 588674;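 active = mean inhibition of at least 75% with every replicate also reaching 75%; inconclusive = mean inhibition at least 75% but some replicate below; inactive = mean inhibition below 75%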;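 note: 0% = median of neutral control wells and 100% = pilot-screen positive control compound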
CF NFkB block – cystic fibrosis NF-kB activation inhibition | inhibition, % at 5 µM | 360,000 compounds, 0.86% hits | AID 588850 | KKLEB NF-kB-GFP reporter, PAF-induced, GFP fluorescence overnight;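 active = at least 50% inhibition at 5 µM, scaled per plate between neutral and stimulator controls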;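 note: PAF is a Pseudomonas aeruginosa culture filtrate used as stimulus; plate controls were PAF-stimulated DMSO wells for no effect and unstimulated DMSO wells for full effect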
KKLEB cytotox – CF airway cell cytotoxicity counter-screen | KKLEB CF airway cells viability, ATPlite luminescence, overnight; active compounds read low; cells stimulated with P. aeruginosa culture filtrate | activity change (cytotoxicity), % at 5 µM | 360,000 compounds, 0.36% hits | AID 602141;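 active = corrected activity change at or below -50% at 5 µM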
TRPM1 prom inh – MITF TRPM1 promoter inhibition in SK-MEL-5 cells. SK-MEL-5 TRPM1 promoter luciferase, 24 h. inhibition, % at 12.5 µM. 330,000 compounds, 0.83% hits. AID 488899;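 active = mean inhibition across replicates of 60% or more, whatever share of single replicates reaches that level; inconclusive = some that reach 60%, reason not given; inactive = mean inhibition across replicates below 60%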
Peg3 prom inh – reduces Peg3 promoter-driven luciferase expression in HeLa; inhibition, % at 20 µM; AID 588405; 360,000 compounds, 1.7% hits; HeLa PEG-Prom luciferase reporter, luminescence, overnight;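 active = inhibition of at least 50% at 20 µM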
Starred values were filed as active, the others as inactive; ? = inconclusive; nt = no result given.

SMILES	LMP1 NFkB inh	Shn3 3UTR inh	CF NFkB block	KKLEB cytotox	TRPM1 prom inh	Peg3 prom inh
OC(CON=C1c2ccccc2-c2ccccc21)CN1CCNCC1 (stereo not drawn)	-8.4	-15.3	-16.4	4.7	2.4	57.4*
C[C@@H]1CN([C@H](C)CO)C(=O)c2c(c3ccccc3n2C)-c2ccccc2CO[C@H]1CN(C)Cc1ccc(-c2ccccc2)cc1	-5.3	1.3	4.0	-0.2	nt	83.0*
O=C1CC(Sc2nnc(-c3ccccc3O)o2)C(=O)N1c1ccccc1 (stereo not drawn)	-3.4	92.7*	6.4	5.2	5.9	30.9
O=C(c1ccccc1NS(=O)(=O)c1ccc([N+](=O)[O-])cc1[N+](=O)[O-])N1O[C@@H]2C=C[C@H]1C2	-8.5	-16.9	10.8	-0.1	16.3	7.2
CC1=C(C)C(=O)C(CCCCC#CCCCC#CCO)=C(C)C1=O	43.3*	-0.8	44.0	1.9	31.7	6.2
CSc1cccc(CN2CCC(CO)(Cc3cccc(C(F)(F)F)c3)CC2)c1	0.4	49.4	30.1	-16.3	0.0	52.2*
COc1cc2c(cc1NC(=O)Cc1ccc(C)cc1)oc1ccccc12	-30.9	-64.8	4.0	-11.1	-47.3	-226.8
N=c1c2c(-c3ccccc3)c(-c3ccccc3)n(Cc3ccco3)c2ncn1Cc1ccco1	-3.3	13.4	28.7	-13.5	66.5*	104.7*
COc1ccc(C=O)c(OCc2cn(CC(=O)c3ccc(O)cc3)nn2)c1	-7.2	15.6	-4.3	5.7	2.8	4.2
COCCCNC(=O)c1ccccc1Oc1ccccc1	2.1	42.9	-7.1	2.8	3.2	2.7
COc1cc(OC)nc(C(NC(=O)C2CCN(Cc3c[nH]c4ccccc34)CC2)c2ccc(Cl)cc2)n1 (stereo not drawn)	nt	-2.8	14.1	-21.3	nt	101.2*
O=C(/C=C/c1cccnc1)/C=C/c1cccnc1	-45.7	94.4*	75.4*	3.0	96.4*	109.0*
COCCNc1nc(Nc2ccccc2Cl)c2sccc2n1	nt	22.6	17.5	-5.4	nt	25.4
COc1ccccc1NC(=O)NCc1ccco1	-7.0	27.8	3.0	2.1	-6.7	-10.7
CCOC(=O)/C(=C\c1ccc(OC(F)F)cc1)C1=Nn2c(nnc2-c2ccc(Cl)cc2)SC1	-9.6	94.6*	88.0*	-89.6*	98.9*	102.6*
CC(C)c1ccc(OCC(=O)NNC(=S)NC(=O)c2ccco2)c(Br)c1	7.7	15.7	-11.8	-10.7	-0.2	31.8
Cc1cc(SCC(=O)N/N=C/c2ccc(O)cc2O)c(C)cc1Br	37.8	92.6*	-8.8	8.4	23.5	30.6
COc1cc(/C=N/NS(=O)(=O)c2ccc(C)cc2)ccc1OCc1cccc(C(=O)O)c1	73.2*	68.5	-4.2	-5.6	77.7*	-2.1
CCN(CC)c1nc(Oc2ccc(C(=O)OC)cc2)nc(N2CCOCC2)n1	52.4*	49.6	28.8	-17.3	9.2	-6.4
CCOc1ccc(S(=O)(=O)Nc2cc(SCC(=O)O)c(O)c3ccccc23)cc1	-7.6	10.5	91.1*	-40.3	18.6	19.6
COc1ccc(C(=Cc2cc(OC)c(OC)cc2[N+](=O)[O-])C(=O)O)cc1	5.5	27.8	2.9	27.4	9.0	5.5
CCc1cnc(Nc2nc(C(N)Cc3ccc(Cl)cc3)cs2)nc1 (stereo not drawn)	nt	-14.1	0.7	-2.4	nt	3.6
COc1ccc(C(=O)/C=C/c2cccc(OCc3ccccc3)c2)cc1CSCC(=O)O	-0.8	0.4	-9.4	-18.1	13.3	74.9*
N#C/C(=C(/O)COc1ccccc1)c1nc2ccccc2s1	-6.4	13.3	14.6	9.7	-1.7	-36.6
Oc1ccc(C(=Nc2ccccc2)c2ccccc2)c(O)c1	-3.0	-12.6	2.2	19.0	7.3	9.1
SMILES	LMP1 NFkB inh	Shn3 3UTR inh	CF NFkB block	KKLEB cytotox	TRPM1 prom inh	Peg3 prom inh
COC(=O)c1ccc(Oc2nc(N3CCCCC3)nc(N3CCOCC3)n2)cc1	-14.8	15.7	22.3	6.7	-3.5	17.9
COc1ccc(C2/C(=C(/O)c3ccc(C)cc3)C(=O)C(=O)N2C)cc1 (stereo not drawn)	-8.3	3.5	3.1	-1.0	4.3	11.8
Nc1nc(F)nc2c1ncn2[C@@H]1O[C@H](CO)[C@@H](O)[C@@H]1O	2.6	9.2	-9.1	15.2	0.8	22.8
O=C(/C=C\c1ccccc1)NCC(=O)N/N=C/c1ccc(O)cc1O	-4.6	-10.6	-22.2	10.3	67.3*	7.2
O=C(Nc1ccc(Cl)c(S(=O)(=O)N2CCOCC2)c1)c1cc2ccccc2oc1=O	-16.3	18.7	8.2	-3.4	-28.0	94.8*
CC(C)Oc1ccc(C(=O)Nc2nc3ccccc3[nH]2)cc1	69.9*	46.9	-11.9	-50.3*	79.7*	36.6
OC(COc1ccccc1)CN1CCN(CC(O)COc2ccccc2)CC1 (stereo not drawn)	1.7	-8.5	16.1	-5.3	2.1	13.2
CCSc1ncc(Cl)c(C(=O)Nc2ccccc2Cl)n1	-2.0	-28.1	-19.2	3.5	-0.9	-7.6
COc1ccc(Oc2ccc(/C=C/C(=O)c3ccc(O)cc3)cc2[N+](=O)[O-])cc1	-5.2	53.2	35.0	-19.9	81.5*	108.1*
CC(C)Nc1ccc(Nc2ccnc3cc4ccccc4cc23)cc1	-142.8	13.2	-179.1	-21.1	88.0*	108.1*
Cc1cc(C[n+]2cc(Br)ccc2N)c2ncccc2c1	5.7	91.9*	-7.5	-7.0	-4.9	0.3
CC(=O)Nc1cc(-c2ccc(N)nc2)cn2c(-c3cccc(C(F)(F)F)c3)cnc12	nt	7.2	-48.2	-15.4	nt	6.4
Cc1cccc(NC(=S)N/N=C/c2cccc([N+](=O)[O-])c2)c1	-3.8	-5.6	-1.1	9.4	-2.6	-6.0
CCOC(=O)c1[nH]c2ccc(F)cc2c1NC(=O)CN1CCN(C/C=C/c2ccccc2)CC1	7.8	29.6	2.7	-14.4	47.1	65.1*
NCCCn1c(C(=O)c2cc(Cl)c(N)c(Cl)c2)c2ccc([N+](=O)[O-])cc2[n+]1[O-]	32.5	5.6	-0.9	-3.5	54.2	57.3*
O=C(Nc1cccc(C(=O)O)c1)/C(=C\c1ccccc1)NC(=O)c1ccco1	4.0	-27.6	-3.6	-4.1	nt	0.6
C[C@H](NC(=O)/C=C/[C@H]1O[C@@H](n2ccc(=O)[nH]c2=O)[C@H](O)[C@@H]1O)C(=O)O	nt	-7.5	-17.1	17.0	nt	23.1
COc1ccc(-c2c(C#Cc3ccsc3)c3cc(-c4cccc5[nH]ccc45)ccc3n2C)cc1	-0.1	2.4	-5.6	1.1	7.3	-4.4
Cc1cnc(C)c(Nc2nc(C(N)Cc3ccc(C(F)(F)F)cc3)cs2)n1 (stereo not drawn)	nt	47.8	16.3	-12.5	nt	108.2*
CCOc1ccc(-n2c(-c3ccccc3)c[n+]3c2CCCCC3)cc1	22.2	?	-8.0	3.7	63.0*	13.7
C=CCn1c(SCCN2CCOCC2)nc2c1c(=O)[nH]c(=O)n2C	-7.5	-3.7	3.1	0.0	8.7	12.2

Screening results deposited in PubChem by several laboratories.
